Assay results from the supplement of paper PMC9262897, “Low-cost anti-mycobacterial drug discovery using engineered E. coli” (Nature Communications, 2022).
Structures can show the parent of a compound that is named as a salt. ± gives the standard deviation of the averaged measurements.

system: E. coli TESEC Mtb DapB; assay: growth (OD600 after 10 h); higher = more growth (less inhibition); conditions: arabinose induction (level): High; compound 0.1 mM; raw OD600 reference: median of DMSO wells […], cell-free background 0.041
Protocol: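 TESEC E. coli strains in which the native enzyme is deleted and replaced by arabinose-inducible Mtb Asd, DapB, CysH or TrpD, each grown in its selective medium. Strains were screened against the Prestwick library at 0.1 mM and 1% DMSO in 384-well format at low and high arabinose induction. Growth is read as OD600 after 10 h in triplicate.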

SMILES | growth
COc1cc2c(c(OC)c1OC)-c1ccc(OC)c(=O)cc1[C@@H](NC(C)=O)CC2 [Colchicine] | 0.204 ± 0.018
O=P1(NCCCl)OCCCN1CCCl (stereo not given) [Ifosfamide] | 0.204 ± 0.0083
NCC(CC(=O)O)c1ccc(Cl)cc1 (racemic) [Baclofen (R,S)] | 0.219 ± 0.017
CCN(C)C(=O)Oc1cccc([C@H](C)N(C)C)c1 [Rivastigmine] | 0.188 ± 0.01
Clc1ccc(C(OCCN2CCCCC2)c2ccccc2)cc1 (stereo not given) [Cloperastine hydrochloride] | 0.146 ± 0.012
COc1cccc(C2(O)CCCCC2CN(C)C)c1 (stereo not given) [Tramadol hydrochloride] | 0.188 ± 0.04
CN(C)C(=O)Oc1cc(OC(=O)N(C)C)cc(C(O)CNC(C)(C)C)c1 (stereo not given) [Bambuterol hydrochloride] | 0.193 ± 0.02
Cc1cccc(C)c1NC1=NCCCS1 [Xylazine] | 0.209 ± 0.016
CC(C)c1cccc(C(C)C)c1O [Propofol] | 0.212 ± 0.011
C#C[C@]1(O)CC[C@H]2[C@@H]3CCC4=CC(=O)CC[C@]4(C)[C@H]3CC[C@@]21C [Ethisterone] | 0.179 ± 0.0098
c1ccc2nc(N3CCNCC3)ccc2c1 [Quipazine dimaleate salt] | 0.215 ± 0.019
CC(O)(CS(=O)(=O)c1ccc(F)cc1)C(=O)Nc1ccc(C#N)c(C(F)(F)F)c1 (stereo not given) [Bicalutamide] | 0.196 ± 0.015
C[C@]12Cc3c[nH]nc3C[C@@H]1CC[C@@H]1[C@@H]2CC[C@@]2(C)[C@H]1CC[C@]2(C)O [Stanozolol] | 0.219 ± 0.018
CCCC[N+]1(C)[C@@H]2CC(OC(=O)[C@H](CO)c3ccccc3)C[C@H]1[C@@H]1O[C@@H]12 (stereo not given in full) [Butylscopolammonium (n-) bromide] | 0.216 ± 0.011
CN(C)[C@@H]1C(=O)C(C(N)=O)=C(O)[C@@]2(O)C(=O)C3=C(O)c4c(O)cccc4[C@@](C)(O)[C@H]3[C@H](O)[C@@H]12 [Oxytetracycline dihydrate] | 0.0531 ± 0.00076
C[N+]1([O-])[C@@H]2C[C@@H](OC(=O)[C@H](CO)c3ccccc3)C[C@H]1[C@@H]1O[C@@H]12 (stereo not given in full) [Scopolamin-N-oxide hydrobromide] | 0.221 ± 0.012
CCNCC(O)c1cccc(O)c1 (stereo not given) [Etilefrine hydrochloride] | 0.205 ± 0.0026
COc1ccc(CCN2CCC(Nc3nc4ccccc4n3Cc3ccc(F)cc3)CC2)cc1 [Astemizole] | 0.04653 ± 0.00032
c1ccc2c(c1)Nc1ccccc1S2 [Phenothiazine] | 0.209 ± 0.034
CNC(C)(C)Cc1ccccc1 [Mephentermine hemisulfate] | 0.208 ± 0.012

same assay, conditions: arabinose induction (level): Low; compound 0.1 mM; raw OD600 reference: median of DMSO wells 0.227, cell-free background 0.041

SMILES | growth
COc1cc2c(c(OC)c1OC)-c1ccc(OC)c(=O)cc1[C@@H](NC(C)=O)CC2 [Colchicine] | 0.228 ± 0.035
O=P1(NCCCl)OCCCN1CCCl (stereo not given) [Ifosfamide] | 0.222 ± 0.026
NCC(CC(=O)O)c1ccc(Cl)cc1 (racemic) [Baclofen (R,S)] | 0.246 ± 0.04
CCN(C)C(=O)Oc1cccc([C@H](C)N(C)C)c1 [Rivastigmine] | 0.281 ± 0.04
Clc1ccc(C(OCCN2CCCCC2)c2ccccc2)cc1 (stereo not given) [Cloperastine hydrochloride] | 0.163 ± 0.0059
COc1cccc(C2(O)CCCCC2CN(C)C)c1 (stereo not given) [Tramadol hydrochloride] | 0.202 ± 0.014
CN(C)C(=O)Oc1cc(OC(=O)N(C)C)cc(C(O)CNC(C)(C)C)c1 (stereo not given) [Bambuterol hydrochloride] | 0.211 ± 0.025
Cc1cccc(C)c1NC1=NCCCS1 [Xylazine] | 0.226 ± 0.022
CC(C)c1cccc(C(C)C)c1O [Propofol] | 0.236 ± 0.028
C#C[C@]1(O)CC[C@H]2[C@@H]3CCC4=CC(=O)CC[C@]4(C)[C@H]3CC[C@@]21C [Ethisterone] | 0.219 ± 0.02
c1ccc2nc(N3CCNCC3)ccc2c1 [Quipazine dimaleate salt] | 0.216 ± 0.012
CC(O)(CS(=O)(=O)c1ccc(F)cc1)C(=O)Nc1ccc(C#N)c(C(F)(F)F)c1 (stereo not given) [Bicalutamide] | 0.236 ± 0.021
C[C@]12Cc3c[nH]nc3C[C@@H]1CC[C@@H]1[C@@H]2CC[C@@]2(C)[C@H]1CC[C@]2(C)O [Stanozolol] | 0.193 ± 0.0045
CCCC[N+]1(C)[C@@H]2CC(OC(=O)[C@H](CO)c3ccccc3)C[C@H]1[C@@H]1O[C@@H]12 (stereo not given in full) [Butylscopolammonium (n-) bromide] | 0.232 ± 0.015
CN(C)[C@@H]1C(=O)C(C(N)=O)=C(O)[C@@]2(O)C(=O)C3=C(O)c4c(O)cccc4[C@@](C)(O)[C@H]3[C@H](O)[C@@H]12 [Oxytetracycline dihydrate] | 0.0536 ± 0.0012
C[N+]1([O-])[C@@H]2C[C@@H](OC(=O)[C@H](CO)c3ccccc3)C[C@H]1[C@@H]1O[C@@H]12 (stereo not given in full) [Scopolamin-N-oxide hydrobromide] | 0.257 ± 0.025
CCNCC(O)c1cccc(O)c1 (stereo not given) [Etilefrine hydrochloride] | 0.224 ± 0.035
COc1ccc(CCN2CCC(Nc3nc4ccccc4n3Cc3ccc(F)cc3)CC2)cc1 [Astemizole] | 0.0845 ± 0.059
c1ccc2c(c1)Nc1ccccc1S2 [Phenothiazine] | 0.236 ± 0.03
CNC(C)(C)Cc1ccccc1 [Mephentermine hemisulfate] | 0.221 ± 0.0061
